MARV entry inh = Marburg virus entry inhibition; hit rate 1.8% among 300,000; Potency, µM (top dose mostly 37.8 µM), without a hit: at the top dose activity change, negative = inhibition, hits mostly inhibitors; Marburg virus pseudotyped entry inhibition, cell reporter; calls by dose curve; tested in HEK293 cells; further: potency means the concentration at half of the fitted maximal effect
Giardia FBPA inh = blocks Giardia fructose-bisphosphate aldolase activity. purified Giardia FBPA. Potency, µM (doses to about 59.6 µM), for the others: at the highest dose activity, negative = inhibition, actives largely listed as inhibitors. hit rate 0.71% among 290,000. AID 2451; further: potency means the concentration at half of the fitted maximal effect; nearly all actives have a fitted effect of over 55% in size
Target sequence (A8B2U2 whole entry, looked up): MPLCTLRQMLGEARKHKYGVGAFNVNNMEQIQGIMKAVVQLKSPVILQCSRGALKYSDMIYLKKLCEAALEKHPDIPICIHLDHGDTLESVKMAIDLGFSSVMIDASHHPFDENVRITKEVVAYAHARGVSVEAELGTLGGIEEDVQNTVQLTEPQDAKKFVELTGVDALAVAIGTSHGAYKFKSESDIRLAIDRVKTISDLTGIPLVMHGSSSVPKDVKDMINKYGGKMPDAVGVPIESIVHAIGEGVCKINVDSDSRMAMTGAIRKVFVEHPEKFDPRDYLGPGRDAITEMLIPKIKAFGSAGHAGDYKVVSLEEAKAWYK
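40 nM FBPA preincubated 10 min at RT with compound (up to 57.5 uM final), then substrate plus GAPDH/TPI/NAD/arsenate coupling and diaphorase/resazurin added. Fluorescence read after 20 min at RT, 525/598 nm.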
HCMV antiviral = blocks human cytomegalovirus replication | HFF cells, HCMV-luciferase reporter, 72 h; stronger effect = lower value | activity change, negative = inhibition, % at 57.5 µM | hit rate 4.5% among 410,000; in the data active means activity change below about -60%; inconclusive means no clear call, values can overlap the other calls; inactive means above about -39%
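Steps: HFFs plated, 16 h 37C; compounds added; HCMV-luciferase added to MOI 1 PFU/cell; 72 h 37C; OneGlo reagent, 5 min room temperature; luminescence read, normalized to controls.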
LASV entry inh = Lassa virus entry inhibition. Lassa virus pseudotype entry inhibition, cell reporter. Potency, µM (top dose mostly 37.9 µM), for the others: at the highest dose activity change, negative = inhibition, hits mostly inhibitors. hit rate 1.2% among 300,000. AID 540256; calls by dose curve; tested in HEK293 cells; further: potency means the concentration at half of the fitted maximal effect; nearly all actives have a fitted effect of over 50% in size
HCV inhibitor = inhibitors of hepatitis C virus infection. Huh7.5.1 HCVcc-Cre infection, luciferase reporter, 44 h. Potency, µM (top dose mostly 41.8 µM), without a hit: at the top dose activity change, negative = inhibition, usual class: inhibitors. hit rate 3.4% among 340,000. AID 651820; further: potency means the concentration at half of the fitted maximal effect
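1,000 cells/well; 4 h culture; + compound; + HCVcc-Cre (~0.5 moi); 44 h; luciferase substrate, RT 15 min; read 15 sec.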
FMDV inh = antivirals against foot and mouth disease virus; FMDV antiviral cell-based qHTS; Potency, µM (titrated, usually from 57.9 µM), without a hit: top-dose activity change, negative = inhibition, usual class: inhibitors; hit rate 1.2% among 410,000; calls by dose curve; tested in HEK293T cells; further: read-out not given here; potency means the concentration at half of the fitted maximal effect; nearly all actives have a fitted effect of over 45% in size
* = called active by the depositor; ? = inconclusive; · = not tested or not shown; [ ] = remark or other dose. Only some compounds are listed: those with a hit (about 8.3% of all), similar ones and a draw of the others. Unless noted, the call rests on the fitted dose curve; in most records, active means well fitted curve in the direction sought with a large enough effect; inconclusive means small, poorly fitted or top-dose-only effect, or another doubt; inactive means no such curve, though single readings can be large; an effect the other way counts as inactive or inconclusive. On the % scale 0 is the no-effect control and ±100 the full control effect.

SMILES	MARV entry inh	Giardia FBPA inh	HCMV antiviral	LASV entry inh	HCV inhibitor	FMDV inh
CC(=O)OCC(NC(=O)C(COCc1ccccc1)NC(=O)OC(C)(C)C)C1OC(n2cc(F)c(=O)[nH]c2=O)C(OC(C)=O)C1OC(C)=O (centres undefined)	·	2%	·	·	·	·
COC(=O)C1OC(OC2CC[C@]3(C)C(CC[C@@]4(C)[C@@H]3CC=C3[C@@H]5CC(C)(C)CC[C@]5(C(=O)OC5OC(CO)C(O)C(O)C5O)CC[C@]34C)C2(C)C)C(O)C(O)C1O[C@H]1OCC(O)C(O)C1O (some centres undefined)	·	·	·	·	10µM*	-26%
CCN(CC)S(=O)(=O)c1cc(NC(=O)C(=O)c2c(-c3ccccc3)cc3ccccn23)ccc1C	?	-3%	-97*	?	13µM*	-25%
CC(=O)Nc1ccc(NC(=O)c2ncoc2-c2ccco2)cc1	·	·	0	-3%[46.1 µM]	·	0%
Cc1ccc(-n2[nH]c(=O)c3cccnc32)cc1	?	0%	26	5%	16%	52%
COc1ccc(C(=O)Nc2cccnc2Cl)cc1OC	·	4%	-87*	·	4%	1%
CCn1cc(C(=O)NCc2ccc3c(c2)OCO3)c(=O)c2cc(F)c(N3CCN(C(=O)c4ccco4)CC3)cc21	?	10%	-73*	?	?	14µM*
CCOc1ccccc1NC(=O)c1sc2nc(C)cc(C)c2c1N	8%[46.1 µM]	·	-3	6%[46.1 µM]	·	-11%
COc1ccc(CNC(=O)c2ccc3nc(C(C)C)oc3c2)cc1OC	·	·	8	-25%[46.1 µM]	·	-23%
O=C(/C=C/c1ccccc1)c1ccc(O)cc1O	·	5%	·	·	·	16%
O=C(NCCCCc1ccccc1)c1cccc(NC(=O)c2ccccc2)c1	·	·	0	12%[46.1 µM]	-60%	4%
Cn1cc(CN2CCN(c3ncccn3)CC2)c(-c2cccc(Cl)c2)n1	?	0%	-1	?	7%	?
CCc1cccc2c(C(=S)N3CCCC3)c[nH]c12	·	-5%	-19	·	4%	31%
Cc1c(C(=O)NCc2ccco2)sc2nc(-c3ccccc3)cn12	·	6%	18	·	10µM*	9%
CCSc1nc2c(c(=O)n(C)c(=O)n2C)n1Cc1ccc(Cl)cc1	-4%	·	-28	-9%	?	?
COc1ccc2cc(CNc3ccc(C)cc3)c(=O)n(CC(=O)Nc3cccc(Cl)c3C)c2c1	·	·	8	-16%[46.1 µM]	·	-3%
Cc1c(C#N)c(NC(=O)CCl)n(Cc2ccc(F)cc2)c1C	·	?	-68*	·	?	13µM*
CC/C(=C\c1oc2cc3ccccc3cc2[n+]1CC)Nc1ccccc1	-12%[14.2 µM]	?	?	?	3%	22µM*
CCOc1cc(-c2nccc3cc(OC)c(OC)cc23)cc(OCC)c1OCC	13µM*	8%	-27	?	?	?
Cc1noc(C)c1-c1nc(N(C)C)c2ccccc2n1	·	-5%	·	·	·	0%
CCOc1ccc(NC(=O)c2nnn(CC(=O)Nc3ccccc3OCC)c2N)cc1	0%	6%	13	1%	11µM*	0%
COc1cc(NC(C)CCCNC(C)C)c2ncccc2c1OC (centres undefined)	1%	·	-82*	-22%	?	-12%
CCn1c(=O)c2cc(C(=O)N(CCN(C)C)Cc3ccccc3)sc2c2ccccc21	4%[46.1 µM]	·	?	23%[46.1 µM]	·	-9%
Cn1cc(CCCBr)c2ccccc21	·	·	10	·	·	·
COc1ccccc1Nc1nc(-c2c(C)nc3ncccn23)cs1	?	-3%	68	?	11µM*	14µM*
SMILES	MARV entry inh	Giardia FBPA inh	HCMV antiviral	LASV entry inh	HCV inhibitor	FMDV inh
C=CCC(C)(O)C(=O)OCC (centres undefined)	·	5%	·	·	·	·
O=C(Nc1ccc2nc(SCC(=O)N3CCc4ccccc43)sc2c1)c1ccc(F)cc1	2%[46.1 µM]	·	-63*	-2%[46.1 µM]	·	0%
Cc1ccc(C)c(Cn2c3ccccc3c3cnn(CC(=O)NCCCN4CCCCC4)c(=O)c32)c1	·	·	-79*	·	?	-22%
COc1ccc(-c2ccc(C#N)c(SCC(=O)Nc3sc4c(c3C#N)CCC4)n2)cc1OC	?	0%	-88*	15µM*	?	1%
Cc1ccc(C)c(N2CCN(S(=O)(=O)c3ccc(C(=O)N(C)C)s3)CC2)c1	·	·	?	?	·	-5%
C[C@@H](C(=O)NCC1CC1)[C@@H]1C[C@@]1(C)[C@@H](NC(=O)OCc1ccccc1)c1ccccc1	-18%	-4%	-9	?	0.56µM*	8%
COc1ccccc1NC(=S)N1CCN(C/C=C/c2ccccc2)CC1	1%	6%	-72*	3%	5%	?
CCN1CCN(C(=O)c2ccc3c(c2)N(Cc2cccc(Cl)c2)C(=O)c2ccccc2S3=O)CC1 (centres undefined)	·	·	?	-2%[46.1 µM]	·	-23%
COc1ccc(CN2C(=O)C(CC(=O)NC3CCCC3)CC(C(=O)N(C(C)C)C(C)C)=C2C)cc1 (centres undefined)	·	·	-12	·	·	-4%
Oc1ccccc1-c1nc2c3ccccc3c3ccccc3c2[nH]1	·	18µM*	18	·	?	-18%
CCN(CC)CCOC(=O)c1ccc(NC(=O)CCCN2C(=O)/C(=C\c3cccs3)SC2=S)cc1	·	·	17	·	10µM*	-22%
Cc1ccccc1CNC(=O)C1CCCN(c2nnc(C)c3c(C)n(-c4ccccc4)nc23)C1 (centres undefined)	·	12%	-101*	·	11%	19%
O=c1ccc2ccccc2n1Cc1cccc(F)c1	·	13%	-62*	·	9%	10%
Cc1cc(C)cc(NC(=O)Nc2ccc(-n3ccc(C(F)(F)F)n3)cc2)c1	?	1%	7	?	?	0%
CCC1(C)NC(=O)N(/N=C/c2ccc(C)s2)C1=O (centres undefined)	·	5%	-98*	·	-3%	55%
O=C(c1ccco1)N1CCC2(CCCN(C(c3ccccc3)c3ccccc3)C2)CC1	·	5%	·	·	·	-27%
CC#CC#Cc1cccc(=O)o1	·	-1%	-89*	·	?	-26%
Cc1ccc(C(=O)N2CCC(C(=O)c3ccc(F)cc3)CC2)cc1	·	·	-7	·	?	24%
CC1CN(C(=O)Nc2ccc(C(=O)NCc3ccccc3F)cc2)c2ccccc2S1 (centres undefined)	3%[46.1 µM]	·	7	-3%[46.1 µM]	·	-12%
O=C(Nc1ccc(Cn2cccn2)cc1)c1ccc(COc2ccccc2Br)cc1	-14%[46.1 µM]	-15%	-83*	?	13µM*	14µM*
COc1cc(=O)n2c(c1C(=O)N(C)C(C)c1ccco1)CCN(C(=O)c1ccc(C(C)=O)cc1)CC2 (centres undefined)	·	·	·	·	·	-9%
Cc1ccc(SCC2(O)CCN(C(=O)c3ccc(Cl)cc3)CC2)cc1	-13%	1%	8	-7%	?	?
CC(=O)Nc1ccc2nc(-c3ccccn3)[nH]c2c1	10%	?	49	?	3%	41%
Cc1ccccc1N(C(=O)c1snc(C(N)=O)c1N)C(C(=O)NCc1ccccc1)c1ccc(O)cc1 (centres undefined)	?	-4%	18	?	5.6µM*	-20%
CCC(=O)c1ccc(OCC(=O)Nc2cccc(S(=O)(=O)N(C)c3ccccc3)c2)cc1	·	·	?	·	11µM*	?

High-throughput results from PubChem.
